Among the data in PubChem BioAssay (NCI) are growth values, retold here.

About 83,000 compounds went through this panel and 20% of them were active in at least one assay; those are over-represented in the sample as a whole.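 For each line, cells grew in 96-well plates with the test compound present at a single concentration for 48 hours.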 Unmarked numbers belong to inactive results. Calls of active or inactive are those of the source. Rule for the calls: active = growth percent below 10; inactive = the rest.

For this assay, the system named is HL-60(TB) leukemia. The assay can be described thus: NCI-60 one-dose screen, 48 h (100 = growth as untreated, 0 = no growth, -100 = all killed). The conditions noted are these: 10 µM unless noted.
With `Cc1ccc(-c2nc3nc(-c4ccc(F)cc4)nc(N4CCCNCC4)c3o2)cc1`, the growth was -70.3% (active).

As to `N#Cc1ccc(OC(=O)Nc2ccc(Cl)c(Cl)c2)cc1`, the growth is 64.2%.

As to `CCc1c(C(=O)Nc2ccc3ccccc3c2)[nH]c(C)c1C(C)=O`, the growth is 99.7%.

Take `COc1ccc2c(c1)c(-c1nc(-c3c[nH]c4ncccc34)cs1)cn2CCN`: the growth is 41.2%.

For `CCNCC(=O)Nc1ccc(C(=O)OCC)cc1`, the growth was 88.6%.

Take `Clc1ccc2c(NCCN3CCN(c4ccnc(N5CCCC5)n4)CC3)ccnc2c1`: the growth was 37.4%.

In the case of `CN1CCN(c2ccc(OC(F)(F)F)c(Nc3ncc4c(n3)-c3c(c(C(N)=O)nn3CCO)CC4)c2)CC1`, the growth is -20.5% (active).

Turning to `COc1ccc2c(c1)C(=O)c1c-2c(OCCN(C)C)nc2ccccc12`, the growth is 25.4%.

Take `CCN=C1C=CC(=C(c2ccc(N)cc2)c2ccc(N(CC)CC)c(C)c2)C=C1`: the growth is -11% (active).

As for `CC(C)C(NC(=O)C1(NC(=O)OCc2ccccc2)CCCC1)C(=O)O` (stereo not given), the growth is 90.8%.

For `C1CCC(N2CN3c4nonc4N4CN(C5CCCCC5)CN5c6nonc6N(C2)C3C45)CC1` (stereo not given), the growth was 100%.

As to `O=C1CC(=O)N(c2ccccc2)O1`, the growth is 103%.

As for `COc1ccccc1NC(=O)c1cc2cc(Br)ccc2cc1O`, the growth was -33.7% (active).

As for `COc1cccc(-c2nn(-c3ccccc3)cc2-c2ccnc(NCCCNC(=O)c3ccccc3)c2)c1`, the growth is 23.8%.

For the compound `COc1cc2cc(NCc3ccc(OC(F)F)cc3)nc(C)c2cc1OC`, the growth is 38.7%.
